Here are results for one sequence from article PMC7862700, “An all-to-all approach to the identification of sequence-specific readers for epigenetic DNA modifications on cytosine”.

Common to all, as to experiment: DAPPL (digital affinity profiling via proximity ligation, sequencing); 10 mM Tris-HCl pH 7.5, 50 mM NaCl, 1 mM DTT, 4% glycerol, room temperature, 30 min; GST-TFs on glutathione beads, 16-mer random dsDNA library, 0.1% formaldehyde crosslink after washing; high values mean tight binding
In experiment [1] the target is T1, FEV (Homo sapiens, UniProt Q99581 1-238).
T1 sequence: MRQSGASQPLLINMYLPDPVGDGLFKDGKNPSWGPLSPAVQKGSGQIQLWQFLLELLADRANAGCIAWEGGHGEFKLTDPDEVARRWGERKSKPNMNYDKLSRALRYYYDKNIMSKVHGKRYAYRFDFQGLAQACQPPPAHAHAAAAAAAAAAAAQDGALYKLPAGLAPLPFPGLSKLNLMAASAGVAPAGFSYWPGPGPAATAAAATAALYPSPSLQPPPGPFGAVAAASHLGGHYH
The settings on record: protein: recombinant; tags: N-terminal GST; dsDNA, one strand shown. In a few lines:
(§1)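 Each value of binding signal is a hexamer's read frequency for a factor divided by the same hexamer's frequency in the tag-only sample. Barcoded, bead-captured GST fusions of human transcription factors made in yeast were pooled with that sample and incubated with 200 nmole of a random double-stranded 16-mer DNA library in Tris/NaCl/DTT/glycerol buffer at room temperature for 30 min. Washing, 0.1% formaldehyde crosslinking, proximity ligation, PCR and Illumina NextSeq500 sequencing followed.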

Experiment [2] deals with ETV5 (Homo sapiens, UniProt P41161 1-510). The settings on record: protein: recombinant; tags: N-terminal GST; dsDNA, one strand shown. In a few lines:
as §1

Experiment [3] addresses HSF1 (Homo sapiens, UniProt Q00613 1-529). The settings on record: protein: recombinant; tags: N-terminal GST; chain copies: 3; dsDNA, one strand shown. In a few lines: as §1
In experiment [4] the target is T2, SPIC (Homo sapiens, UniProt Q8N5J4 1-248).
T2 sequence: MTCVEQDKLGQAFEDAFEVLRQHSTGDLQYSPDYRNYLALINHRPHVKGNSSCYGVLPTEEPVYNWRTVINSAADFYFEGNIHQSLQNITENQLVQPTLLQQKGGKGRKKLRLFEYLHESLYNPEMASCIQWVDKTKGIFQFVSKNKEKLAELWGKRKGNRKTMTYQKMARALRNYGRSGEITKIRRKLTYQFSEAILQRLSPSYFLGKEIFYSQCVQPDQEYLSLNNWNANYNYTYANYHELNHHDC
The settings on record: protein: recombinant; tags: N-terminal GST; dsDNA, one strand shown. In a few lines: as §1

The target of experiment [5] is ELF4 (Homo sapiens, UniProt Q99607 1-663). The settings on record: protein: recombinant; tags: N-terminal GST; dsDNA, one strand shown. In short, it runs like this:
as §1

In experiment [6] the target is T3, ELK4 (Homo sapiens, UniProt P28324-2 1-405).
T3 sequence: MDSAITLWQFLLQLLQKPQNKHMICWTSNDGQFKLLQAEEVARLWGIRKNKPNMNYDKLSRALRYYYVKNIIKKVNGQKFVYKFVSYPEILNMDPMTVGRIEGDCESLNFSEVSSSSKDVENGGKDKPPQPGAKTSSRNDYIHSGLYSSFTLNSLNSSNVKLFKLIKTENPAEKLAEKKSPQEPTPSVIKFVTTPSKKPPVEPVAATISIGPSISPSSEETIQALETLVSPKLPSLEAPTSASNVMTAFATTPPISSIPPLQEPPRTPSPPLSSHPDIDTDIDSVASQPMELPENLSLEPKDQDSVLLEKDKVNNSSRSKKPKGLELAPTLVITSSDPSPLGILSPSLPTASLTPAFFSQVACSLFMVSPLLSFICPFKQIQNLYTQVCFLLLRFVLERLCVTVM
The settings on record: protein: recombinant; tags: N-terminal GST; dsDNA, one strand shown. In short, it runs like this:
as §1

Experiment [7] deals with T4, ETV2 (Homo sapiens, UniProt O00321 1-342).
T4 sequence: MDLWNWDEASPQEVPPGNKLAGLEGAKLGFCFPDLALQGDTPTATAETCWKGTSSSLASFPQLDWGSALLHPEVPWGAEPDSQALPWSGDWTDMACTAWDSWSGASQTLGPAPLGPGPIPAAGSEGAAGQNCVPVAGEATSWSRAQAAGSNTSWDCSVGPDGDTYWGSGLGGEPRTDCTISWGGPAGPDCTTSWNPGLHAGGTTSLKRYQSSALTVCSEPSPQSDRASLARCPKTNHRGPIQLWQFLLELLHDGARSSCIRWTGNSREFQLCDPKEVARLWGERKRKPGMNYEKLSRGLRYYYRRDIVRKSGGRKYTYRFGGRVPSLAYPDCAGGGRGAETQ
The settings on record: protein: recombinant; tags: N-terminal GST; dsDNA, one strand shown. In a few lines:
as §1

Experiment [8] has as its target T5, ELF3 (Homo sapiens, UniProt P78545 1-371).
T5 sequence: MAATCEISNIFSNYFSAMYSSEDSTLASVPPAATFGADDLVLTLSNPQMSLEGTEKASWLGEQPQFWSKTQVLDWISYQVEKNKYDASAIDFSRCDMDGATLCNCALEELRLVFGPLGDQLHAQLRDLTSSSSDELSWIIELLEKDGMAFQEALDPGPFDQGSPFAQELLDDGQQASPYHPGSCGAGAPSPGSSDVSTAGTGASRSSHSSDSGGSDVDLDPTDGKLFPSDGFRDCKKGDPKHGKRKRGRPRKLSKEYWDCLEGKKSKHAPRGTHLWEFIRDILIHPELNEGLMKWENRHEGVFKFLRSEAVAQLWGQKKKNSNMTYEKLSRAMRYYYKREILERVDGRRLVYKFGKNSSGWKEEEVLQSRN
The settings on record: protein: recombinant; tags: N-terminal GST; dsDNA, one strand shown. In a few lines: as §1

Experiment [9] deals with CRX (Homo sapiens, UniProt O43186 1-299). The settings on record: protein: recombinant; tags: N-terminal GST; dsDNA, one strand shown. In short, it runs like this:
as §1

In experiment [10] the target is ETV1 (Homo sapiens, UniProt P50549 1-477). The settings on record: protein: recombinant; tags: N-terminal GST; dsDNA, one strand shown. In short, it runs like this: as §1
Experiment [11] addresses T6, ERF (Homo sapiens, UniProt P50548 1-548).
T6 sequence: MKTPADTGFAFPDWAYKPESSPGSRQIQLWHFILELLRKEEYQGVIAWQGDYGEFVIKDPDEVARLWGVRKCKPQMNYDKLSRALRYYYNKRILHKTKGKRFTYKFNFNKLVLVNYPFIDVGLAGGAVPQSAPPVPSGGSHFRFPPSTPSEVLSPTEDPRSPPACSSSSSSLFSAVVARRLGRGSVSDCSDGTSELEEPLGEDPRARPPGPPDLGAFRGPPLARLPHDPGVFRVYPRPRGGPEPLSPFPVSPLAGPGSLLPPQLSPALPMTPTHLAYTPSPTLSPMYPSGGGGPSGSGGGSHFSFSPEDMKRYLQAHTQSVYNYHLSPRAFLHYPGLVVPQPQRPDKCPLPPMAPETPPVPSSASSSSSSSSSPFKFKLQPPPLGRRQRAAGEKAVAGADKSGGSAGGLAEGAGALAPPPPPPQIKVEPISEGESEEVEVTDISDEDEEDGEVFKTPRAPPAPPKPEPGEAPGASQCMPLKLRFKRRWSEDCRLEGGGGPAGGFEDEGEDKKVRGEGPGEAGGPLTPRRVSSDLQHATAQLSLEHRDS
The settings on record: protein: recombinant; tags: N-terminal GST; dsDNA, one strand shown. In a few lines: as §1

The target of experiment [12] is T7, ETV3L (Homo sapiens, UniProt Q6ZN32 1-361).
T7 sequence: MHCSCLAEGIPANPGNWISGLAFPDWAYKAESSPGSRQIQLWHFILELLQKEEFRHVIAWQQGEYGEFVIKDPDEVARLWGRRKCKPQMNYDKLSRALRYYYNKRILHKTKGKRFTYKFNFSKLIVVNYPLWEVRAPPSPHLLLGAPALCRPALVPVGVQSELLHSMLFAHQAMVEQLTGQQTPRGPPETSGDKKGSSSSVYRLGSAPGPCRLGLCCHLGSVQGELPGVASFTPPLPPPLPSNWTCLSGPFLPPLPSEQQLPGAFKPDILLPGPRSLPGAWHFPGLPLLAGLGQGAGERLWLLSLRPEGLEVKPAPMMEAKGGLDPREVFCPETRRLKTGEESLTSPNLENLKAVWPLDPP
The settings on record: protein: recombinant; tags: N-terminal GST; dsDNA, one strand shown. In short, it runs like this: as §1

The target of experiment [13] is T8, ETS2 (Homo sapiens, UniProt P15036 1-469).
T8 sequence: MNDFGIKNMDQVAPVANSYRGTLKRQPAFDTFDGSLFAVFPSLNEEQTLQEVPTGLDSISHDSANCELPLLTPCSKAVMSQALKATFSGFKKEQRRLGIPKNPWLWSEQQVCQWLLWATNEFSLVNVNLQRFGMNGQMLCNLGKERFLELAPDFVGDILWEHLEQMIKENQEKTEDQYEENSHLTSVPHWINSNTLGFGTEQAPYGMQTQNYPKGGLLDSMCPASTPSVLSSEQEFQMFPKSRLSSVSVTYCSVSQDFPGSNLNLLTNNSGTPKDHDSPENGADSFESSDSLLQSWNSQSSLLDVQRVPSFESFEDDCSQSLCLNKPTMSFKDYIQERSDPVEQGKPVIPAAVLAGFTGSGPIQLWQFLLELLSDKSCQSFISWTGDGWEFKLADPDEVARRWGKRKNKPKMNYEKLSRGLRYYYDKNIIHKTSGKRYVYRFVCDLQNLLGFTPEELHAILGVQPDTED
The settings on record: protein: recombinant; tags: N-terminal GST; dsDNA, one strand shown. In short, it runs like this: as §1

For experiment [14], the target named is T9, SPDEF (Homo sapiens, UniProt O95238 1-335).
T9 sequence: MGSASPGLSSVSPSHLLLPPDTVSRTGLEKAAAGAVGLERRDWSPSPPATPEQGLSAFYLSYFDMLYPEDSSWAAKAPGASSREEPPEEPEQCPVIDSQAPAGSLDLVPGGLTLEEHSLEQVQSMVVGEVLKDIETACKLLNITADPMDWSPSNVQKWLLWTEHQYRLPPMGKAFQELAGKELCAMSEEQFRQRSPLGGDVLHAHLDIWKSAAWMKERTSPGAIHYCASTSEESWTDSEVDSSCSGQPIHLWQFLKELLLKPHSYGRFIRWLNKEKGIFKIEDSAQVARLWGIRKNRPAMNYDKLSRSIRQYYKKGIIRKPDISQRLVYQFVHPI
The settings on record: protein: recombinant; tags: N-terminal GST; dsDNA, one strand shown. In a few lines:
as §1

In experiment [15] the target is T10, ETV7 (Homo sapiens, UniProt Q9Y603 1-341).
T10 sequence: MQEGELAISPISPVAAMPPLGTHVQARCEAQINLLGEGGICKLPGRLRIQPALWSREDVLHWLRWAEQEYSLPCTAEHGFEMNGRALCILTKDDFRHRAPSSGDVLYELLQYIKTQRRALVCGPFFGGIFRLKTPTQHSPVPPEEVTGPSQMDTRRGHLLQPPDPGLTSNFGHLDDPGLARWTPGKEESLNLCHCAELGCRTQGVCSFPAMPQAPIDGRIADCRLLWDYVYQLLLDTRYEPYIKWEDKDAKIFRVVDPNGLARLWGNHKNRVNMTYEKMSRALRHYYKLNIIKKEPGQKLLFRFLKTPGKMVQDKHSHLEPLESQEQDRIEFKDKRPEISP
The settings on record: protein: recombinant; tags: N-terminal GST; dsDNA, one strand shown. In short, it runs like this:
as §1

Experiment [16] deals with T11, ELF5 (Homo sapiens, UniProt Q9UKW6-2 1-255).
T11 sequence: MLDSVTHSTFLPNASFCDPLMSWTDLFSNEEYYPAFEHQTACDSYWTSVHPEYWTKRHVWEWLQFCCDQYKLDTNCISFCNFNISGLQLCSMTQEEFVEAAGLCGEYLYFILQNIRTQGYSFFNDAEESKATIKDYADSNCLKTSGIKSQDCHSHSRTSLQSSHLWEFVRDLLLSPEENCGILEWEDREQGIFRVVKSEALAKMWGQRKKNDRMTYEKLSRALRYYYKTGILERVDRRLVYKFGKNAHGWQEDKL
The settings on record: protein: recombinant; tags: N-terminal GST; dsDNA, one strand shown. In a few lines:
as §1

In experiment [17] the target is T12, ETV3 (Homo sapiens, UniProt P41162-2 1-143).
T12 sequence: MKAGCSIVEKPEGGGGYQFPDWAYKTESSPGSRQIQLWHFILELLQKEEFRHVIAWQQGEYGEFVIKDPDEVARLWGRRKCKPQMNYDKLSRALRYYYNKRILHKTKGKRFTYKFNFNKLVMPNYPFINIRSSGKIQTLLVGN
The settings on record: protein: recombinant; tags: N-terminal GST; dsDNA, one strand shown. In short, it runs like this: as §1

In experiment [18] the target is ETV6 (Homo sapiens, UniProt P41212 1-452). The settings on record: protein: recombinant; tags: N-terminal GST; dsDNA, one strand shown. In short, it runs like this: as §1
Sequence of ETV6 (P41212 whole entry): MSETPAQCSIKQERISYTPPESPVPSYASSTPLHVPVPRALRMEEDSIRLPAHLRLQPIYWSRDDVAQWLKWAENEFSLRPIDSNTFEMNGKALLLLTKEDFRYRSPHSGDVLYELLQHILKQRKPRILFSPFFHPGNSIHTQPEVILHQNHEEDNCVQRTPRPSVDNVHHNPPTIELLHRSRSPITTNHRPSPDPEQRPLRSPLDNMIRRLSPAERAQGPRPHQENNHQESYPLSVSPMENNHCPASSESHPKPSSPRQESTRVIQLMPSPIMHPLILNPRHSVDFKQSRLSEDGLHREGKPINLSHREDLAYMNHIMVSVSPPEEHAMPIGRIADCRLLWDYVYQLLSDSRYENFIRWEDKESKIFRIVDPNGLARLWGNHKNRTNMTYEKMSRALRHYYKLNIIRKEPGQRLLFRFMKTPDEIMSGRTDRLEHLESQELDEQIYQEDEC

Sequence of ELF4 (Q99607 whole entry): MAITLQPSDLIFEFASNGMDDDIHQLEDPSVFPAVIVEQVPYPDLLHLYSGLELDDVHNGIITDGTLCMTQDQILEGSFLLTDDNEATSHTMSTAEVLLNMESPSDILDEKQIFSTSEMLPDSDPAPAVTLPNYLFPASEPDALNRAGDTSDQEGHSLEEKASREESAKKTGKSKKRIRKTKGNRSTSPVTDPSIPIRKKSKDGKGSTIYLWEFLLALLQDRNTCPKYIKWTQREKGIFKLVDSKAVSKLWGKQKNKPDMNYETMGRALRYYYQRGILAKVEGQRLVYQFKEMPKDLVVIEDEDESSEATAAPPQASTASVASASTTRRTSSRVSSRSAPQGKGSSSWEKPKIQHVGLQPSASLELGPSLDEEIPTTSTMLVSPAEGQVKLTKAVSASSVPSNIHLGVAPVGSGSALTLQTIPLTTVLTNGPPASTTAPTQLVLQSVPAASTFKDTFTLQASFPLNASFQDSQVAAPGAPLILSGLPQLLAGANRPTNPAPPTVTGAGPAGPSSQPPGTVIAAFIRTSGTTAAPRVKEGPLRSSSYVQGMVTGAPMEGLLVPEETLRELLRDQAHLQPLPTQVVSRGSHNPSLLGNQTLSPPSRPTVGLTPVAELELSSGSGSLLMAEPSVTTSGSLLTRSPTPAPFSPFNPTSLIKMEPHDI
Sequence of ETV5 (P41161 whole entry): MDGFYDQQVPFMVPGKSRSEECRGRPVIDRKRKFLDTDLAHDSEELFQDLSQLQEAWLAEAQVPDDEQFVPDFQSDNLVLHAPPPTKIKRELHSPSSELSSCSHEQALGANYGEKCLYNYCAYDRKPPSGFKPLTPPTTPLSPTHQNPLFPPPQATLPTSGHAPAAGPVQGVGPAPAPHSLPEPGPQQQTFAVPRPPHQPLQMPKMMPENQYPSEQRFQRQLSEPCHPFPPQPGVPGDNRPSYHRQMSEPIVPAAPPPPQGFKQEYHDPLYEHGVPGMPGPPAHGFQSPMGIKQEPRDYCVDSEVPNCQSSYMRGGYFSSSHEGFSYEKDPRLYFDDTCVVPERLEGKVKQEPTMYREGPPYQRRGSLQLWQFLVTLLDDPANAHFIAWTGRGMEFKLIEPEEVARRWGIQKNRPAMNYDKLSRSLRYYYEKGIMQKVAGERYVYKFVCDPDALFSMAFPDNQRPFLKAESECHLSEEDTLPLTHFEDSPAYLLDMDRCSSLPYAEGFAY
Sequence of CRX (O43186 whole entry): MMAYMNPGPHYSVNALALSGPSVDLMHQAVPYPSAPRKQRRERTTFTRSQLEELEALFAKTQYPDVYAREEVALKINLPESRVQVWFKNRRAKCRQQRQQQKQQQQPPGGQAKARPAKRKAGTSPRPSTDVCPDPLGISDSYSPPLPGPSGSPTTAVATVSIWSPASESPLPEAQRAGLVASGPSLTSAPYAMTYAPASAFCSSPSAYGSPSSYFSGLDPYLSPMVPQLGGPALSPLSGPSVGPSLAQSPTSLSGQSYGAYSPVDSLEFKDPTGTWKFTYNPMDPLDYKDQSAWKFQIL
Sequence of HSF1 (Q00613 whole entry): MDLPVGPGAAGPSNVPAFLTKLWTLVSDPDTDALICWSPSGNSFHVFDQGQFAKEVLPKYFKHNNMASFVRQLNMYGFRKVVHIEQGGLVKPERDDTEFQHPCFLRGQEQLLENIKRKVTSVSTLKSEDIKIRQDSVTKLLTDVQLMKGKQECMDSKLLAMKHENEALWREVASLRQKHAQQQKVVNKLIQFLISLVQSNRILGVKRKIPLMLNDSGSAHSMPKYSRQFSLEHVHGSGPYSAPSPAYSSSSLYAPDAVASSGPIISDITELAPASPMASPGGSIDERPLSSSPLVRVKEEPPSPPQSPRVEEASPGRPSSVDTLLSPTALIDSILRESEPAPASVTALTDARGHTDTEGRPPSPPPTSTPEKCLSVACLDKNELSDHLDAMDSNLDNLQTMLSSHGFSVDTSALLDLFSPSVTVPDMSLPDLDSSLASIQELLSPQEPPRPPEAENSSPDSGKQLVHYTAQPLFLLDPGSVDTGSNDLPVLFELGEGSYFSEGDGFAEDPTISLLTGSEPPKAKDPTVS
Sequence of ETV1 (P50549 whole entry): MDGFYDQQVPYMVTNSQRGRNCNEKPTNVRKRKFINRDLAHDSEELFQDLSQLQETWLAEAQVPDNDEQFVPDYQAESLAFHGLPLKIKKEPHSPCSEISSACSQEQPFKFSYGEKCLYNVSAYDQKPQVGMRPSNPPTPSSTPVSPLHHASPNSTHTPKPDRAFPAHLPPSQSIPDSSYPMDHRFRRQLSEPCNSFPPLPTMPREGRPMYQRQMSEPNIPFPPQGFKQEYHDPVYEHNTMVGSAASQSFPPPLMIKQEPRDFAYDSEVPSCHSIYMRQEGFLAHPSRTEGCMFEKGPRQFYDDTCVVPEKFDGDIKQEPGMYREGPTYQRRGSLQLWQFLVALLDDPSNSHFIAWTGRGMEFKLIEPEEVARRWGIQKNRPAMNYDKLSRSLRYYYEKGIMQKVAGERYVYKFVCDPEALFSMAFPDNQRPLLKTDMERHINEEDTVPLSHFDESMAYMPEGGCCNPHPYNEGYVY

AAATAA: the binding signal in [1] was 1.29 fold enrichment (6-mer frequency, TF over GST control); in [2] it was 1.37 fold enrichment (6-mer frequency, TF over GST control); in experiment [3], 1.48 fold enrichment (6-mer frequency, TF over GST control); in experiment [4], 1.27 fold enrichment (6-mer frequency, TF over GST control); in [5], 1.32 fold enrichment (6-mer frequency, TF over GST control); in experiment [6] it was 1.34 fold enrichment (6-mer frequency, TF over GST control). Also, the binding signal is 1.28 fold enrichment (6-mer frequency, TF over GST control) in experiment [7]; 1.43 fold enrichment (6-mer frequency, TF over GST control) in experiment [8]; 1.71 fold enrichment (6-mer frequency, TF over GST control) in experiment [9]; 1.3 fold enrichment (6-mer frequency, TF over GST control) in [10]; 1.38 fold enrichment (6-mer frequency, TF over GST control) in experiment [11]; 1.26 fold enrichment (6-mer frequency, TF over GST control) in experiment [12]. The binding signal in experiment [13] was 1.39 fold enrichment (6-mer frequency, TF over GST control); in experiment [14] it was 1.25 fold enrichment (6-mer frequency, TF over GST control); in experiment [15], 1.32 fold enrichment (6-mer frequency, TF over GST control); in [16], 1.34 fold enrichment (6-mer frequency, TF over GST control); in [17], 1.31 fold enrichment (6-mer frequency, TF over GST control); in [18] it was 1.5 fold enrichment (6-mer frequency, TF over GST control).
